Screen size: about 69,000 compounds; about 8,600 (12%) showed an effect of 50% or more. For the sample, strong results were picked, then their nearest neighbours and some compounds at random.
What follows are molecules tested on Plasmodium berghei (assay: Screen against P. berghei liver stage (PbLuc), transformed with Luciferase, at 10uM). Conditions: tested at 10 uM.
Format: functional, HepG2

SMILES | INHIBITION [%]
c1cc(C2CN(C3CCCCC3)C2)n[nH]1 | 15.92
Cc1cc(N2CCCC3(CN(C)C(=O)O3)C2)c2cc3c(cc2n1)OCO3 (stereo unspecified) | 28.6
Cc1ccc(C(=O)NCCC2CN(C3CCCC3)CCO2)c(C)c1 (stereo unspecified) | 66.8
O=C(c1cccs1)N1CCOCC2(C1)CN(c1cccnc1)C(=O)CO2 (stereo unspecified) | 0.618
COCC(=O)N1CCCC1c1ccc(C(=O)NCc2ccccc2Cl)s1 (stereo unspecified) | -9.66
O=C(NCC1CCCO1)c1cc(-c2ccncc2)c2cnccc2n1 (stereo unspecified) | -3.02
CCC1CCC(NCCN2CCOCC2)CC1 (stereo unspecified) | 49.4
O=C1CC2(CCN(Cc3ccncc3)C2)CN1c1ccc2c(c1)OCO2 (stereo unspecified) | 31.1
CCN(CC)CC(=O)N1CCCC1Cn1cccn1 (stereo unspecified) | 21.5
CS(=O)(=O)c1ccc(CNC(=O)N2CCC(CO)CC2)cc1 | 17.4
CC(O)(CNC(=O)c1cccnc1-n1cccn1)c1ccsc1 (stereo unspecified) | 61.1
NCC(c1ccccc1)N1CCc2sccc2C1 (stereo unspecified) | -41.8
CC(c1ccccn1)N(C)Cc1ccc(CCC(C)(C)O)cc1 (stereo unspecified) | 36.6
O=C(NC1CCCOc2cc(Cl)ccc21)c1ccc(=O)[nH]n1 (stereo unspecified) | -10.9
O=C(Nc1nc2c(s1)CNCC2)C1CC1 | 52.7
CC(=O)Nc1ccc(-c2ccccc2CCN)cc1 | -2.43
Cc1cc(NCc2cc3n(n2)CCCN(S(C)(=O)=O)C3)ncn1 | -9.86
CN(C)C(=O)COC[C@@]12CCC[C@@H]1CN(C1CCC1)C2 | 12.7
Cc1cccc(C2(CNC(=O)CCN3C(=O)CCC3=O)CCCC2)c1 | 36.4
CCS(=O)(=O)N1CCC(NC(=O)c2cc(C)ccc2O)CC1 | 8.665
Cc1nc(N2CCC3(CCCN(C(C)C)C3=O)C2)c2sccc2n1 (stereo unspecified) | 81.6
CC(c1nc(C2CC2)no1)N(C)Cc1cccc(F)c1 (stereo unspecified) | 53.4
O=C(CCc1cccc(Cl)c1)NS(=O)(=O)Cc1ccon1 | 35.1
CN(C(=O)NCCN1CCOCC1)C1CCN(c2ccccc2)C1=O (stereo unspecified) | 13.375
Cc1cc(C2CCCN(C(=O)Cc3csc(C(C)C)n3)C2)n[nH]1 (stereo unspecified) | -23.8
CN(Cc1ccc(F)cc1)[C@@H]1CN(S(C)(=O)=O)C[C@H]1O | 14.12

SMILES | INHIBITION [%]
CC(=O)Nc1c(C)cnn1Cc1cc(F)ccc1F | -8.21
CC(Cn1ccnc1)NC(=O)C1(c2cccc(Cl)c2)CC1 (stereo unspecified) | 19.4
CN1C(=O)CCCC12CCCN(C(=O)c1cc(F)cc(F)c1)C2 (stereo unspecified) | 33.4
CCN(CC)C(=O)Cc1csc(C(C)C)n1 | -4.4
CC(=O)Nc1sccc1C(=O)C(C)(C)C | 77.7
O=C(CN1CCc2cncnc2C1)NC(C1CC1)C1CC1 | 57
CCN(C(=O)COC)C(c1cccnc1)c1ccc2c(c1)CCO2 (stereo unspecified) | 51.8
COc1cc(CN(C)CCc2ccncc2)c(SC)cc1OC | 32.7
Cc1csc(N2CCN(Cc3cscn3)CC2C)n1 (stereo unspecified) | 45.9
CC(C)CNC(=O)[C@H]1C[C@H]2CN(C(=O)NCC3CCCCC3)C[C@@H]1O2 | -41.9
CCc1ccc(C(=O)N2CCCC(c3nn[nH]n3)C2)cc1 (stereo unspecified) | 67.4
N#Cc1cccc(N2CC3(CCN(C(=O)C4CC=CC4)C3)CC2=O)c1 (stereo unspecified) | 13.6
Cc1nnc([C@@]23CCO[C@@H]2CCN(Cc2nccs2)C3)o1 | 37.6
CCOc1cc(CN(C)Cc2ccccc2)ccc1OC(F)F | 68.8
O=C(Nc1ccccc1)N1CCn2c(nnc2C2CCNCC2)C1 | 11.8
O=C(c1csc(I)c1)N1CCc2c(ncn2C2CC2)C1 | 76
CCc1nc(CNC(C)c2cccc(N3CCCC3=O)c2)cs1 (stereo unspecified) | 10.8
COc1ccc(Br)c(C(=O)NCC2CCN(S(=O)(=O)C3CC3)CC2)c1 | 38.5
N#Cc1c(F)cccc1Nc1cnn(CC(N)=O)c1 | 65.4
O=C(c1ccccn1)N1C[C@H]2CCC[C@@]2(COCC2CCOCC2)C1 | 45.1
O=C(Nc1cnccn1)[C@@H]1CC[C@@H]2[C@@H](CCN2Cc2nccs2)O1 | 43.4
O=C([C@@H]1CC[C@@H]2[C@@H](CCN2Cc2cccc(F)c2)O1)N1CCCCO1 | -7.48
O=C(COCc1ccccc1)N1CCCC(OCc2cccnc2)C1 (stereo unspecified) | 0.348
O=C(N1CCCC(n2cncn2)C1)C1(c2cccc(F)c2)CC1 (stereo unspecified) | 23.7
Cc1nnc2n1CCN(C(=O)c1cc(C)n(-c3ccccc3)c1C)C2 | 44.3
CCN(CC)c1ccc(CNC(=O)N2CCC(C#N)CC2)cc1 | 2.91

SMILES | INHIBITION [%]
O=C1CC(c2ccc(CO)o2)c2cnn(Cc3ccco3)c2N1 (stereo unspecified) | 67.6
CCC[C@@H]1CN(Cc2cc3c(cc2OC)OCCO3)C[C@H]1C(=O)O | 54.4
O=C(COCC(=O)N(c1ccccc1)c1ccccc1)N1CCCC1 | -7.27
CCc1cnc(N)nc1N1CCCC2(CCOCC2)C1 | -3.77
CC(CN1CCOCC1)NCC1CCN(c2cnn(C)c(=O)c2)CC1 (stereo unspecified) | 33.5
Cc1nnc(CSCc2ccc(OCC(F)(F)F)nc2)o1 | 56
CN(Cc1nccn1CC(F)(F)F)C(=O)c1cccc(C#N)c1 | 41.1
CC(C1CCN(Cc2cnn(C)c2C2CC2)CC1)N1CCN(C)CC1 (stereo unspecified) | 29
CCc1ccc(NC(=O)N2Cc3c(CN(C)C)nn(C)c3C2)cc1 | 33
CCNC(=O)C1CCN(c2cc(CC)nc3ccnn23)C1 (stereo unspecified) | 52.2
Cc1nn(C2CCCC2)c2c1C(c1ccc3c(c1)OCO3)SCC(=O)N2 (stereo unspecified) | 61.6
CO[C@H]1CCN(Cc2cccc(C)n2)[C@@H]2CN(Cc3cccnc3)C[C@H]12 | 30.1
CN(C)c1ccc(NC(=O)NCC2CCOC2)cn1 (stereo unspecified) | 77.85
FC(F)(F)COc1ccc(CSCc2ccon2)cn1 | 24
COC(C)(C)CNC(=O)N1CCC(n2ccc(C(F)(F)F)n2)CC1 | 33.7
COc1cccc(CCC(=O)N2CCCC(c3nncn3C)C2)c1 (stereo unspecified) | 4.71
c1ccc2c(Cc3nnc([C@H]4CCN(CC5CC5)C4)o3)c[nH]c2c1 | 5.96
COc1ccccc1OC1CN(C(=O)c2ccc(C(C)=O)s2)C1 | 7.3
COCC1c2c(cnn2C)CCN1Cc1ccc(C)o1 (stereo unspecified) | 34.4
C[C@@H]1CN(C(=O)c2cccc(F)c2)C[C@]12CCN(c1ccsc1)C2=O | 50.9
O=C(Nc1cccc(Cn2cccn2)c1)N1CCCC(N2CCCC2)C1 (stereo unspecified) | 16.2
CN(C)CCn1c2c(ccc1=O)CC(NC(=O)c1cnccn1)CC2 (stereo unspecified) | 14.6
NC(=O)COc1ccc(CNCc2c(F)cccc2F)cc1 | 31.1
COc1cc2[nH]c(C(=O)O)cc2c(OC)c1C | -13.1
Cc1cc(N[C@H]2CN(CC(C)(C)N3CCOCC3)C[C@@H]2C2CC2)ncn1 | 35.8
CNc1ccnc(N2C[C@@H](C)[C@](O)(C3CCC3)C2)n1 | 30.1

SMILES | INHIBITION [%]
CS(=O)(=O)NCc1cncc2c1CCN(C(=O)c1cccnc1)C2 | 4.57
Cc1cc(C)n(Cc2ccc(C(=O)N3CCOCC3(C)C)cc2)n1 | 27.9
CS(=O)(=O)c1ccc(C(=O)N2CCCC(n3cccn3)C2)cc1 (stereo unspecified) | 18.8
CCO[C@@H]1CC[C@H]2[C@H]1OCCN2C(=O)c1nn(C)c2ccccc12 | 22.6
CCN(Cc1noc(C2CCC2)n1)C(=O)CCc1cc2n(n1)CCNC2 | 11.9
Cc1nn(C)c(Cl)c1C1CCCN1Cc1ccccn1 (stereo unspecified) | 8.64
c1ccc(-c2ncc3c(n2)C2(CCN(c4ncccn4)C2)COC3)cc1 (stereo unspecified) | -39.1
CC1CCC(C(=O)N2CCC(n3cc(C4(O)CCCC4)nn3)CC2)CC1 (stereo unspecified) | 47.4
Cc1ccc(CNC(C)c2ccc(OCC(=O)NC3CC3)cc2)o1 (stereo unspecified) | 40
Clc1cc(CN2CCCCC2Cn2cncn2)c2ncccc2c1 (stereo unspecified) | -9.83
CNC(=O)COC1COC2(CCN(c3cnccn3)CC2)C1 (stereo unspecified) | 36.4
CSCCC1c2nc[nH]c2CCN1Cc1[nH]c2ccc(F)cc2c1C (stereo unspecified) | 17.9
CSc1ccc(CN2CCn3nc(CNC(C)=O)cc3C2)cc1 | -89.3
O=C(c1cnccn1)N1CCC(Cc2cnc3[nH]ccc3c2)CC1 | 17.1
Cc1nc(C2CCCN(C(=O)c3ccncc3)C2)c2sccn12 (stereo unspecified) | 35.2
CCC(C(=O)NC1(CN2CCOCC2)CCCC1)n1cccn1 (stereo unspecified) | 30.9
CC(C)n1cc(CN2CCCN(C(=O)CC3CCCCC3)CC2)cn1 | 4.71
CCOc1cc(C)nc(N2CCN(C(=O)c3cc(C)on3)CC2)n1 | 19.4
Cc1cccc(C(=O)N2CC[C@]3(C[C@H](OCc4ccccn4)CO3)C2)c1 | 71.9
O=C(CN1CCOC(Cn2cncn2)C1)NC(C1CC1)C1CC1 (stereo unspecified) | 23.9
O=C(CCc1cc(O)no1)N1CCC(Cc2ccc(F)cc2)CC1 | -3.12
COc1cccc(CSc2nnc(C)n2CC(N)=O)c1 | -15.1
Cc1cc(Oc2ccccc2)nc(C2CCN(CCO)CC2)n1 | 24.15

From ChEMBL document CHEMBL4513216, “Probing the Open Global Health Chemical Diversity Library for Multistage-Active Starting Points for Next-Generation Antimalarials” (ACS Infect Dis, 2020)
